The panel holds about 83,000 compounds, 20% with a hit somewhere; the sample as a whole holds those more often.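 A percent growth of 40 corresponds to 60% growth inhibition; 0 means no net growth; -100 means all cells died. Active threshold: below 10.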 Values without a mark were called inactive. The source made the active and inactive calls.
The compounds below were run on RPMI-8226 leukemia (assay: NCI-60 one-dose screen, 48 h (100 = growth as untreated, 0 = no growth, -100 = all killed)). Conditions: 10 µM unless noted.

| SMILES | growth |
| --- | --- |
| Cc1ccc(S(=O)(=O)NC(CCC(=O)Nc2ccccc2)C(=O)Nc2ccccc2)cc1 (stereo not given) | -17.1% (active) |
| COc1ccc(/C=C2\CCCC3=C2N=C2SC=NN2C3c2ccc(OC)c(OC)c2)cc1OC (stereo not given) | -14.8% (active) |
| O=C1C(Br)=CC2C1C1C3CCC3C2(Br)C12OCCO2 (stereo not given) | 7.82% (active) |
| Oc1ccc(Br)cc1/C=N/NC(=S)NC12CC3CC(CC(C3)C1)C2 | -21.3% (active) |
| Cc1ccc([C@@H]2C[C@H](O)Cc3ccccc3N2)s1 | 102% |
| CCCCCCC(C)N(CC(C)(C)O)C(=O)c1ccc([N+](=O)[O-])cc1 (stereo not given) | 96% |
| CC[n+]1c(C)ccc2cc(C)ccc21 | 101% |
| CCN(CC)CCCNc1c2ccc(Cl)cc2nc2ccc(OC)cc12 | -21.5% (active) |
| O=C(NCCNCCO)c1cc([N+](=O)[O-])cc([N+](=O)[O-])c1O | 96.7% |
| COC1=C(OC)C(=O)c2ccccc2C1=O | 97.5% |
| O=C(/C=C\c1ccc(NCc2ccc(C(=O)O)cc2)cc1)CCl | 60.4% |
| CC1Cc2cc(F)ccc2-n2cccc21 (stereo not given) | 111% |
| CNc1ccc(Nc2ccc(S(=O)(=O)O)cc2)c2c1C(=O)c1ccccc1C2=O | 107% |
| CC(=O)Nc1ccc(C(=O)/C=C/c2ccc(N(C)C)cc2)cc1 | 102% |
| Cc1sc(NC(=O)c2ccc(C(C)(C)C)cc2)c(C(=O)O)c1C | 47.2% |
| O=C(CBr)OCc1ccc([N+](=O)[O-])o1 | 86.3% |
| CCCCN(CCC)CCCCCCCCCCN1CCCc2ccccc21 | -2.32% (active) |
| C=C(C)[C@@H]1CC[C@]2(COC(=O)c3ccccc3C(=O)O)CC[C@]3(C)[C@H](CC[C@@H]4[C@@]5(C)CCCNC(C)(C)[C@@H]5CC[C@]43C)[C@@H]12 | 23.3% |
| COc1ccc(/C=C/C(=O)/C=C/c2cc3ccccc3[nH]c2=O)cc1 | -22% (active) |
| C=CN(C)S(C)(=O)=O | 16.8% |

Each compound was assayed on OVCAR-8 ovarian in the same assay as above. Conditions: 10 µM unless noted.

| SMILES | growth |
| --- | --- |
| CC(=O)OC1/C=C\CC/C=C\C1 (stereo not given) | 98.8% |
| CCCCCCCCC1OC1CCCCCCCC(=O)O (stereo not given) | 101% |
| O=c1[nH]c(=S)[nH]c(O)c1/C=C1\C=Nc2ccccc21 | 48.6% |
| CCOC1=C(Cl)C(=O)C(OCC)=C(Cl)C1=O | 104% |
| O=C1C(=O)c2ccccc2C(O)=C1CCCc1ccc(Oc2ccccc2)cc1 | 72.7% |
| CCN(CC)CCCC(C)Nc1c(C)cnc2cc(Cl)c(C)cc12 (stereo not given) | 96% |
| Oc1ccc([S+](c2ccc(O)cc2)c2ccc(O)cc2)cc1 | 94.3% |
| Cn1c2c(cc(S(=O)(=O)c3ccccc3)c1=O)CCc1c-2cnn1-c1ccc(Cl)cc1 | -48.4% (active) |
| CCCCCN1CCN(C(CC(=O)c2ccccc2)C(=O)c2ccccc2)CC1 (stereo not given) | 101% |
| S=C(N/N=C/c1cc(Cl)cc(Cl)c1)NC12CC3CC(CC(C3)C1)C2 | 56.8% |
| CC(=O)c1ccc2c(c1)c1ccccc1n2C | 95.4% |
| CC1(C)NC(=S)NC1=O | 106% |
| O=C(NC1CCN(Cc2ccccc2)CC1)c1cc(-c2cccnc2)nc2ccc(Cl)cc12 | 77.5% |
| O=C(O)CS(=O)c1ccc(Cl)cc1 (stereo not given) | 99% |
| Cc1ccc(S(=O)(=O)NC(CCC(=O)Nc2ccccc2)C(=O)Nc2ccccc2)cc1 (stereo not given) | -10.9% (active) |
| COc1ccc(/C=C2\CCCC3=C2N=C2SC=NN2C3c2ccc(OC)c(OC)c2)cc1OC (stereo not given) | 9.01% (active) |
| O=C1C(Br)=CC2C1C1C3CCC3C2(Br)C12OCCO2 (stereo not given) | 28.5% |
| Oc1ccc(Br)cc1/C=N/NC(=S)NC12CC3CC(CC(C3)C1)C2 | -31.3% (active) |
| Cc1ccc([C@@H]2C[C@H](O)Cc3ccccc3N2)s1 | 99.1% |
| CCCCCCC(C)N(CC(C)(C)O)C(=O)c1ccc([N+](=O)[O-])cc1 (stereo not given) | 101% |
| CC[n+]1c(C)ccc2cc(C)ccc21 | 88.4% |
| CCN(CC)CCCNc1c2ccc(Cl)cc2nc2ccc(OC)cc12 | 4.01% (active) |
| O=C(NCCNCCO)c1cc([N+](=O)[O-])cc([N+](=O)[O-])c1O | 101% |
| COC1=C(OC)C(=O)c2ccccc2C1=O | 93.3% |
| O=C(/C=C\c1ccc(NCc2ccc(C(=O)O)cc2)cc1)CCl | 66.9% |
